One assay relates to Staphylococcus aureus. Particulars: Concentration 32 ug.mL-1;; ASSAY_TEST Inhibition of Bacterial Growth; detection method Absorption (OD600); MEDIA CAMHB; plate type 384well; NBS; CORNING #3640; time 18 hr.
The next assay concerns Escherichia coli. Particulars: Concentration 32 ug.mL-1;; ASSAY_TEST Inhibition of Bacterial Growth; detection method Absorption (OD600); MEDIA CAMHB; plate type 384well; NBS; CORNING #3640; time 18 hr.

Structures are written as SMILES. Potency and affinity values are given separately.

Turning to `COc1ccc(-n2ccn3c(=O)n(Cc4ccccc4Cl)nc3c2=O)cc1Cl`, the Inhibition was found to be 3.32% in the assay with Staphylococcus aureus and 3.28% with Escherichia coli.

`CC(C)c1nnc2c(SCC(=O)Nc3cccc(Br)c3)nc3ccccc3n12`: the Inhibition with Staphylococcus aureus is recorded as 4.41%; in the assay with Escherichia coli, -8.3%.

For the compound `COc1cccc(CN(c2ccc(Cl)cc2)S(=O)(=O)c2ccc3nncn3c2)c1`, the Inhibition with Staphylococcus aureus is -6.52%; in the assay with Escherichia coli, -6.27%.

Regarding `CCc1ccc(NC(=O)Cn2nc3c4cc(-c5ccc(Cl)cc5)nn4ccn3c2=O)cc1`, the Inhibition with Staphylococcus aureus came out at 10.21%; with Escherichia coli, 3.59%.

For the compound `CC(C)c1nnc2c(=O)n(CC(=O)Nc3cc(Cl)ccc3Cl)c3ccccc3n12`, the Inhibition with Staphylococcus aureus stood at 3.75%; in the assay with Escherichia coli, 5.3%.

On to `Cc1ccc(Oc2nccn3c(=O)n(CC(=O)Nc4ccc(Br)cc4)nc23)cc1`, for which the Inhibition in the assay on Staphylococcus aureus was 6.95%; in the assay on Escherichia coli, -5.29%.

With `Cc1c(Cl)cccc1-n1ccn2c(=S)[nH]nc2c1=O`, the results for the Inhibition in the assay with Staphylococcus aureus and with Escherichia coli were 26.02% and 0.89%, respectively.

For `CC(C)(C)S(=O)(=O)c1ccc2nn(CC(=O)Nc3ccc4c(c3)OCO4)c(=O)n2n1`, the Inhibition in the assay on Staphylococcus aureus is recorded as 14.6%; in the assay with Escherichia coli it was 0.97%.

As for `COc1ccccc1-n1ccn2c(SCc3cc(C)ccc3C)nnc2c1=O`, the Inhibition in the assay with Staphylococcus aureus is reported as 12.05%; with Escherichia coli it was -5.03%.

Take `Cc1nnc2c(=O)n(CC(=O)Nc3ccc(F)cc3F)c3ccccc3n12`: the Inhibition is recorded as 10.56% with Staphylococcus aureus and -0.32% in the assay with Escherichia coli.

Regarding `COc1cccc(CN(c2ccc(F)c(F)c2)S(=O)(=O)c2ccc3nnc(C)n3c2)c1`, the Inhibition was 7.3% with Staphylococcus aureus and -2.88% in the assay on Escherichia coli.

In the case of `CCOc1ccc(-n2ccn3c(SCC(=O)c4cc(C)c(C)cc4C)nnc3c2=O)cc1`, the values for the Inhibition in the assay with Staphylococcus aureus and in the assay with Escherichia coli were 7.6% and -6.02%, respectively.

The Inhibition is the drop in the measured response relative to a control, in per cent.
